{"source": "PubChem BioAssay AID588473", "about": "(Sanford-Burnham Center for Chemical Genomics, 2011)", "note": "About 1,600 (0.46%) of roughly 350,000 compounds were called active. What follows is part of a selection rich in actives, with near analogues and random picks from the rest. A number with no mark means an inactive call.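 The calls were made as follows: active = activation of at least 50%, plus an integration ratio under a set limit after plate pattern correction; inactive = the rest.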", "data": [{"system": "CRF-binding protein / CRF receptor 2 complex (human)", "assay": "activators of CRF-R2 with CRF-BP – cell-based, HEK293, calcium dye fluorescence, uHTS, primary screen (AID 588473);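 also: plate controls were neutral control wells without compound for no effect and CRF at EC100 for full effect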", "conditions": "calcium dye fluorescence (FLIPR), at 13.2 µM, active compounds read high, percent of saturating CRF peptide response", "values": [{"smiles": "C=CCOc1ccc(C2/C(=C(\\O)c3c(C)[nH]c(C(=O)OC)c3C)C(=O)C(=O)N2CCN(C)C)cc1", "note": "(stereo not given)", "activation": "-2.8%"}, {"smiles": "Cc1ccc(Nc2c(O)nc[nH]c2=O)cc1C", "activation": "-0.7%"}, {"smiles": "COc1ccc(C)cc1NC(=O)CSc1nnc(CC(=O)Nc2ccccc2F)n1C", "activation": "3.27%"}, {"smiles": "NS(=O)(=O)c1ccc(NC(=O)COC(=O)c2c3c(nc4ccccc24)/C(=C\\c2ccc4c(c2)OCO4)CCC3)cc1", "activation": "0.53%"}, {"smiles": "COc1ccc(/C=C(\\C#N)C(=O)ONC2=NCCCCC2)cc1", "activation": "-0.53%"}, {"smiles": "CCCc1ccc(OCC(=O)NNC(=S)NC(=O)c2ccco2)cc1", "activation": "60.1% (active)"}, {"smiles": "COc1ccc2c(c1)OC(O)(C(F)(F)C(F)F)CC2=O", "note": "(stereo not given)", "activation": "66.2% (active)"}, {"smiles": "Cc1ccccc1Cn1nc(C)c(NC(=O)C(F)(F)F)c1C", "activation": "-0.93%"}, {"smiles": "N#Cc1c(C(F)(F)F)cc(-c2ccc(Cl)cc2)nc1SCC(=O)O", "activation": "0.45%"}, {"smiles": "CCCCNC(=O)C(C)N(CCN(C)C)C(=O)CCCN1C(=O)NC(c2ccc(Cl)cc2)C(C(=O)OCc2ccccc2)=C1C", "note": "(stereo not given)", "activation": "-0.71%"}, {"smiles": "COc1ccccc1C(=O)NCCC(=O)NC(C)CCc1ccccc1", "note": "(stereo not given)", "activation": "0.39%"}, {"smiles": "CCCN(CCC)c1ccc(C(O)c2nnc(-c3ccccc3)o2)cc1", "note": "(stereo not given)", "activation": "-0.49%"}, {"smiles": "CC(C)n1c(-c2ccncc2)n[nH]c1=S", "activation": "-1.12%"}, {"smiles": "CC1CCCCC1NCC(=O)Nc1ccccc1C(=O)Nc1ccccc1", "note": "(stereo not given)", "activation": "-2.89%"}, {"smiles": "O=C(CCc1nc(-c2ccccc2)no1)Nc1cccc(C(=O)NC2CC2)c1", "activation": "-1.3%"}, {"smiles": "CC(C)CNC(=O)/C=C/C(=O)O", "activation": "-1.76%"}, {"smiles": "CC1=C/C(=N\\S(=O)(=O)c2ccccc2)C(C(C)C)=CC1=O", "activation": "81.3% (active)"}, {"smiles": "CCOc1ccc2nc(N3CCCN(C(=O)Nc4ccccc4C)CC3)c(C#N)cc2c1", "activation": "53.4% (active)"}, {"smiles": "O=C1NC[C@@H](c2ccccc2)OC(=O)[C@H](Cc2ccc(F)cc2)CC/C=C/C[C@H]1CC(=O)N(CCO)Cc1ccccc1", "activation": "54.7% (active)"}, {"smiles": "O=C(CN1CCN(C2CCS(=O)(=O)C2)CC1)N1N=C(c2ccc(Cl)cc2)CC1c1ccco1", "note": "(stereo not given)", "activation": "0.41%"}, {"smiles": "NC(=O)c1ccc(NC(=O)COC(=O)c2c3c(nc4ccccc24)/C(=C\\c2ccc4c(c2)OCO4)CCC3)cc1", "activation": "255% (active)"}, {"smiles": "CCN(CC)c1ccc(NC(=O)C2CCC(CNc3c(N4CCCC4)c(=O)c3=O)CC2)c(C)c1", "note": "(stereo not given)", "activation": "-1.59%"}, {"smiles": "CC(C)(C)Nc1c(-c2cccs2)nc2ccccn12", "activation": "-0.46%"}, {"smiles": "CCOC(=O)/C(C#N)=C/c1ccc(N2CCCCC2)cc1", "activation": "69.9% (active)"}, {"smiles": "CCOc1ccc2nc(/N=C/c3nc(-c4ccccc4)oc3O)sc2c1", "activation": "191% (active)"}, {"smiles": "COc1cc(OC)c(-n2c(C)cc(C=O)c2C)cc1Cl", "activation": "0.85%"}, {"smiles": "Cc1nn(CC(=O)NC2CCCCC2)c(=O)c2cccn12", "activation": "-0.23%"}, {"smiles": "Cn1cccc1/C=C1\\SC(=S)N(NC(=O)c2ccc(Cl)cc2)C1=O", "activation": "0.66%"}, {"smiles": "O=C(Nc1ccc2c(c1)OCCO2)C1CCCC1", "activation": "-0.49%"}, {"smiles": "COc1cc(/C=C2\\CCCc3c2nc2ccccc2c3C(=O)O)cc(Cl)c1O", "activation": "0.27%"}, {"smiles": "CCCn1c(C)cc(/C=C(\\C#N)C(=O)OCC(=O)N(C)c2c(N)n(Cc3ccccc3)c(=O)[nH]c2=O)c1C", "activation": "-1.33%"}, {"smiles": "CN(C)c1ccc(C=C2C(=O)OC3(CCCC3)OC2=O)cc1", "activation": "23.8%"}, {"smiles": "CN(Cc1ccccc1Cl)C(=O)C1CCC(=O)N(CCc2cccc(F)c2)C1", "note": "(stereo not given)", "activation": "0.61%"}, {"smiles": "Cc1cc2c(cc1C)[n+](C)cn2CC(O)COCC1CC=CCC1", "note": "(stereo not given)", "activation": "0.16%"}, {"smiles": "O=S(=O)(c1cccc(C(F)(F)F)c1)N1c2ccccc2-n2cccc2C1c1cccnc1", "note": "(stereo not given)", "activation": "138% (active)"}, {"smiles": "CCc1ccc(CN(C)C(=O)CCc2nnc(-c3ccc(-c4ccccc4)cc3)o2)nc1", "activation": "-0.63%"}, {"smiles": "COc1ccc(C)cc1N(CC(=O)N1CCCC1)S(=O)(=O)c1ccccc1", "activation": "-0.01%"}, {"smiles": "CCCCN1CCNC1=S", "activation": "-0.03%"}, {"smiles": "COC(=O)C(C)Oc1ccc2c(-c3cccc([N+](=O)[O-])c3)cc(=O)oc2c1", "note": "(stereo not given)", "activation": "-3.43%"}, {"smiles": "CCOc1ccc2nc(C(=O)N3CCCC(C)C3)sc2c1", "note": "(stereo not given)", "activation": "0.48%"}, {"smiles": "CCC(=O)N1CCc2cc(Br)c(S(=O)(=O)NCCN3CCCCC3CC)cc21", "note": "(stereo not given)", "activation": "-1.55%"}, {"smiles": "COc1cccc(N2CC(NC(=O)c3ccc4ccccc4c3)CC2=O)c1", "note": "(stereo not given)", "activation": "-0.96%"}, {"smiles": "COc1ccc(C2CC(c3cccs3)Nc3nnnn32)cc1", "note": "(stereo not given)", "activation": "-1.43%"}, {"smiles": "COC1=C/C(=C/c2c(N)n3nc(CC(=O)N4CCOCC4)sc3nc2=O)C=CC1=O", "activation": "9.37%"}, {"smiles": "Cc1cccc(N2CCN(C(=O)c3cnn4c(C(F)F)cc(-c5ccccc5)nc34)CC2)c1C", "activation": "-0.01%"}, {"smiles": "COCCCNC(=O)[C@H]1N2C(=O)c3ccccc3C2SC1(C)C", "note": "(stereo not given in full)", "activation": "53.6% (active)"}, {"smiles": "CC(C)[C@H](NC(=O)N1c2ccccc2NC(=O)[C@@H]1C(C)C)C(=O)N[C@H](C(=O)O)c1ccccc1", "activation": "0.51%"}, {"smiles": "Cc1nn(CC#N)c(=O)n1N(C)c1ncc(C(F)(F)F)cc1Cl", "activation": "1.06%"}, {"smiles": "Cc1ccc(O)c(NC(=S)NC(=O)COc2ccc(Br)cc2)c1", "activation": "195% (active)"}, {"smiles": "CCn1c(=O)c2ccccc2n(CC(=O)N2CCCc3ccccc32)c1=O", "activation": "0.82%"}, {"smiles": "C/C(=N\\NC(=O)c1cc2c(s1)CCC(C)C2)c1cccnc1", "note": "(stereo not given)", "activation": "-0.26%"}, {"smiles": "O=C(OCCN=C1NS(=O)(=O)c2ccccc21)c1cccc([N+](=O)[O-])c1", "activation": "-1.89%"}, {"smiles": "Cc1cccc(CN2CCN(Cc3cnn(-c4ccccc4F)c3)CC2CCO)n1", "note": "(stereo not given)", "activation": "-2.69%"}, {"smiles": "O=S(=O)(c1cccc(C(F)(F)F)c1)N1CCN(c2cnccn2)CC1", "activation": "-0.32%"}, {"smiles": "COc1cc(/C=C2\\C(=N)N3N=C(CC(=O)N4CCOCC4)SC3=NC2=O)cc(OC)c1OC", "activation": "-0.4%"}, {"smiles": "CCc1ccc(NC(=O)CN2C(=O)COc3ccc(S(=O)(=O)N4CCCC4)cc32)cc1", "activation": "-5.92%"}, {"smiles": "Cc1cc2nc3c(=O)n(Cc4ccccc4)c(=O)[nH]c3nc2cc1N", "activation": "89.5% (active)"}, {"smiles": "CCn1cc(CN2CCN(CC(C)(C)C)C(CCO)C2)c2ccccc21", "note": "(stereo not given)", "activation": "4.34%"}, {"smiles": "Cc1cccc(C(=O)N2CCN(S(=O)(=O)N3CCCCC3)CC2)c1", "activation": "-0.46%"}, {"smiles": "C=C1CCN([C@@H](Cc2ccccc2)C(=O)N2CCOCC2)S(=O)(=O)c2ccccc21", "activation": "1.4%"}, {"smiles": "Cc1onc(-c2ccccc2)c1C(=O)NNC(=S)NC(=O)c1ccc(F)cc1", "activation": "181% (active)"}, {"smiles": "CCN(CC)CCCC(C)n1c2nc(=O)[nH]c(=O)c-2nc2cc(Cl)ccc21", "note": "(stereo not given)", "activation": "192% (active)"}, {"smiles": "COCCCNC(=S)N(CCN(C)C)Cc1cc2cc3c(cc2[nH]c1=O)OCCO3", "activation": "0.16%"}, {"smiles": "CN(Cc1cc2cc(F)ccc2[nH]1)Cc1nc(-c2cnccn2)no1", "activation": "-0.56%"}, {"smiles": "O=C(CCN1CCN(c2ccccc2)CC1)NNC(=S)Nc1ccccc1", "activation": "-0.17%"}, {"smiles": "CCCCNC(=O)c1ccccc1NC(=O)c1ccccc1N(C)S(C)(=O)=O", "activation": "-1.79%"}, {"smiles": "Cc1cccc(C(C)C)c1NC(=O)COC(=O)C1CC(=O)N(Cc2ccccc2)C1", "note": "(stereo not given)", "activation": "-1.23%"}, {"smiles": "O=C(NCCc1c[nH]c2ccccc12)C1CCN(Cc2ccc(Br)cc2)CC1", "activation": "7.6%"}, {"smiles": "Cc1cc(NS(=O)(=O)c2ccc(NC(=O)c3cccnc3)cc2)nc(C)n1", "activation": "-0.63%"}, {"smiles": "CCOc1cc(/C=N/NC(=O)c2c(C)nc3ccc(Cl)cn23)ccc1O", "activation": "-0.91%"}, {"smiles": "Nc1cc(=O)n(Cc2ccccc2)c(=O)n1Cc1ccccc1", "activation": "-0.25%"}, {"smiles": "COc1ccc(SCCN2CCN(CC(C)C)CCC2=O)cc1", "activation": "-0.91%"}, {"smiles": "Cn1c2c(c(=O)n(C)c1=O)CN(Cc1ccco1)CN2", "activation": "2.8%"}, {"smiles": "CC(C)CC(O)C1CCN(C(=O)CCc2nnc(-c3ccc4c(c3)OCO4)o2)CC1", "note": "(stereo not given)", "activation": "-0.38%"}, {"smiles": "CC(OC(=O)c1ccc(NC(=O)CC#N)cc1)C(=O)Nc1ccc(S(=O)(=O)N2CCCC2)cc1", "note": "(stereo not given)", "activation": "-0.83%"}, {"smiles": "COc1ccc(N2CCN(C(CNS(=O)(=O)c3ccc(C)cc3)c3ccccc3)CC2)cc1", "note": "(stereo not given)", "activation": "-2.07%"}, {"smiles": "COc1ccc(Cl)cc1-n1c(=S)sc2c(=O)n(-c3ccc(F)cc3)c(SCC(=O)O)nc21", "activation": "-1.84%"}, {"smiles": "CCCN(CC(=O)Nc1ccc(C(N)=O)cc1)CC(=O)Nc1ccccc1C", "activation": "-1.42%"}, {"smiles": "Cc1ccc(NC(=O)COc2ccc(/C=N\\NC(=O)c3cccnc3)cc2)cc1C", "activation": "0.37%"}, {"smiles": "O=C(CCN1C(=O)c2ccccc2C1=O)Nc1cccc(F)c1", "activation": "-0.06%"}, {"smiles": "Cc1nn(-c2ccc(F)cc2)c(Cl)c1/C=C(/CCC(=O)O)c1nc2ccccc2s1", "activation": "0.68%"}, {"smiles": "Cc1cccc(NC(=O)C(C)N2C(=O)C3C4CC(C(Br)C4Br)C3C2=O)c1", "note": "(stereo not given)", "activation": "73.2% (active)"}, {"smiles": "CCN1/C(=C\\c2ccc3ccccc3[n+]2CC)Sc2cc(C)ccc21", "activation": "200% (active)"}, {"smiles": "Cc1ccc(C(=O)N/C(=C/c2ccco2)C(=O)NCCc2c[nH]c3ccccc23)cc1C", "activation": "-0.5%"}, {"smiles": "CN1C(=O)/C(=C\\c2ccc(-c3ccccc3)o2)SC1=S", "activation": "177% (active)"}, {"smiles": "O=C(/C=C(O)/C=C/c1ccc(O)cc1)/C=C/c1ccc(O)cc1", "activation": "123% (active)"}, {"smiles": "COc1cc(OC)cc(C(=O)NC(=S)N2CCN(c3ccc(C(F)(F)F)cc3[N+](=O)[O-])CC2)c1", "activation": "2.06%"}, {"smiles": "COc1cc([N+](=O)[O-])cc([N+](=O)[O-])c1NC(=O)N1CCOCC1", "activation": "-0.3%"}, {"smiles": "O=C(N/N=C/c1sc(N2CCCCC2)nc1-c1cccs1)c1cccnc1", "activation": "62.8% (active)"}, {"smiles": "Cc1ccccc1NC(=O)C(C)c1ccc(-c2ccccc2)c(F)c1", "note": "(stereo not given)", "activation": "1.53%"}]}]}
